# Data published in PubChem BioAssay.
# Values without a mark were called inactive. The rule behind the calls is not given here.
# Biological target: Pantothenate synthetase (Mycobacterium tuberculosis (strain ATCC 25618 / H37Rv)) (UniProt P9WIL5)
# Test: Coupled enzyme confirmation of inhibitors against recombinant Mtb PanC (AID 375);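 note: 0% = full reaction with vehicle and 100% = no enzyme background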
# Conditions: coupled enzyme assay; at 10 µM, active compounds read high
# Pantothenate synthetase (Mycobacterium tuberculosis (strain ATCC 25618 / H37Rv)), sequence (P9WIL5 whole entry, looked up): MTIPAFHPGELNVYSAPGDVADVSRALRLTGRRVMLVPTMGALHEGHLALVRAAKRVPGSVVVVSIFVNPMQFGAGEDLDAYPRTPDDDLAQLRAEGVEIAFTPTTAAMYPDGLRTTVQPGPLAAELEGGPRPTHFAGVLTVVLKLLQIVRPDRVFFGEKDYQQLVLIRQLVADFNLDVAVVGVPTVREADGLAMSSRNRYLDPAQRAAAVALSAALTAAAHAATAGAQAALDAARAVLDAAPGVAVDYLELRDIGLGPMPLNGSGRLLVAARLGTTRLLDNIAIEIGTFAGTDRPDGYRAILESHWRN
row,SMILES,inhibition
1,CC(C)=CC(=O)N1CCCc2ccccc21,13%
2,O=C(CSc1nnc(-c2ccc(Br)cc2)n1C1CCCCC1)N1CCCC1,2%
3,COc1ccc(CCNC(=O)C2CCN(S(=O)(=O)c3cc(OC)ccc3OC)CC2)cc1,0%
4,O=C(Nc1nc(-c2ccccc2)cs1)C1CCCO1 (centres undefined),3%
5,C=CCn1c(COc2ccccc2)nnc1SCC(=O)C(C)(C)C,0%
6,OCCNC1=NCCN1,1%
7,C=CCOc1ccc(C2C(C(=O)c3ccco3)=C(O)C(=O)N2Cc2cccnc2)cc1 (centres undefined),0%
8,O=C(CCN1C(=O)c2ccccc2C1=O)Nc1ccc(F)cc1,0%
9,O=C(COc1ccc(F)cc1Br)N1CCc2ccccc21,10%
10,Cn1cc(-c2nc3ccccc3[nH]2)c2ccccc21,4%
11,CN(C(=O)COc1cc(=O)n(C)c2ccccc12)c1ccc(Br)cc1,0%
12,CCN(CC)S(=O)(=O)N1CCC(C(=O)NCC2COc3ccccc3O2)CC1 (centres undefined),1%
13,CCOC(=O)c1ccc(NS(=O)(=O)c2ccc3c(c2)CCCN3C(C)=O)cc1,0%
14,COc1cccc(-c2noc(-c3cccs3)n2)c1,1%
15,O=C1CCCc2nc(N3CCCCC3)sc21,5%
16,COCCCNC(=O)c1c(N)n(-c2cccc(S(N)(=O)=O)c2)c2nc3ccccc3nc12,2%
17,CCn1cc(C(=O)O)c(=O)c2cnc(N3CCNCC3)nc21,1%
18,CCOC(=O)CSC1=C(C#N)C(c2ccc(Cl)cc2)C(C(=O)OC)C(=O)N1 (centres undefined),0%
19,CN(C)c1ccc(C=Nc2ccc(N(C)C)cc2)cc1,0%
20,CC(C)C(c1nnnn1CC1CCCO1)N1CCN(Cc2ccc3c(c2)OCO3)CC1 (centres undefined),0%

row,SMILES,inhibition
1,COC(=O)c1cc(NS(=O)(=O)c2ccc3c(c2)CCC(=O)N3)cc(C(=O)OC)c1,0%
2,NC1=NC(c2ccc(Cl)cc2)n2c(nc3ccccc32)N1 (centres undefined),0%
3,CCN(CC)C(=O)Cn1c(=O)n(Cc2ccccc2Cl)c2c1c(=O)n(C)c(=O)n2C,3%
4,CCOc1cc(C(=O)N2CCN=C2SC)cc(OCC)c1OCC,7%
5,NC(=O)NC(c1ccccc1)c1ccccc1F (centres undefined),3%
6,Cc1cc(C)n(C(=O)CCCCCC(=O)n2nc(C)cc2C)n1,6%
7,O=S(=O)(Nc1cccnc1)c1ccc2c(c1)OCCO2,1%
8,COc1ccccc1NC1=NC2(CCCC2)N=C(N)N1,0%
9,Cc1ccc(C2c3c(oc4ccccc4c3=O)C(=O)N2c2nnc(C(C)C)s2)o1 (centres undefined),7%
10,CCOC(=O)c1cccc(NC(=O)CS(=O)(=O)Cc2nc(-c3cccc(OC)c3)oc2C)c1,0%
11,COc1ccccc1-c1c(C)nn2c(C)c(C(C)=O)cnc12,3%
12,CCC1CCCCN1C(=O)CSc1nnc(-c2ccc(OC)cc2)o1 (centres undefined),0%
13,CCCCN(CC)CCCNC(=O)CS(=O)(=O)Cc1nc(-c2cccc(OC)c2)oc1C,0%
14,O=C(NCCc1c[nH]c2ccccc12)c1ccc(S(=O)(=O)NCc2ccco2)cc1,0%
15,CC(C)(O)C#Cc1ccc(C(=O)N2CCN(C(=O)c3ccco3)CC2)cc1,0%
16,COc1ccccc1NS(=O)(=O)c1ccc(OC)c(OC)c1,8%
17,CCc1nc(C)c(C#N)c2cc(OC)c(OC)cc12,0%
18,CCc1cc2ccc(C)cc2nc1SCC(=O)N1CCN(C(=O)c2ccco2)CC1,0%
19,CCNCc1cc2cc(C)ccc2[nH]c1=O,0%
